Screening results deposited in PubChem BioAssay by Broad Institute.
Only some compounds are listed: those with a hit (about 6.8% of all), similar ones and a draw of the others.
T cruzi growth-1 – blocks T. cruzi growth in NIH3T3 culture | T. cruzi beta-gal in NIH3T3, GalScreen luminescence, 90 h | inhibition, % at 8.34 µM | 77,000 tested, 5.9% active;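 active = mean inhibition above about 93%, with at least 55% of replicates each passing it, limit read from the data, passing the limit was not always enough; inconclusive = only one of those two conditions holds; inactive = neither condition holds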
C diff HTS – inhibitors of Clostridium difficile growth; 86,000 tested, 0.25% active; AID 1259249; growth activity, negative = inhibition, % at 16 µg/mL (by protocol); Clostridium difficile clinical isolate growth, OD600, 24 h; active compounds read low;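 active = mean growth activity at or below -80% and every replicate also at or below -80%; inconclusive = mean at or below -80% but some replicate above -80%; inactive = mean growth activity above -80%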
Pf Dd2 growth – P. falciparum Dd2 growth inhibition; SYBR Green, 72 h; active compounds read low; activity change, % at 10 µM; 94,000 tested, 2.3% active; in the data active = activity change below about -80%; inconclusive = no clear call, values can overlap the other calls
T cruzi growth-2 – Trypanosoma cruzi proliferation inhibition | shares compounds with T cruzi growth-1 | T. cruzi beta-gal in NIH3T3, GalScreen luminescence, 90 h | inhibition, % at 8.35 µM | 5,600 tested, 72% active | AID 651739;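 active = mean replicate inhibition above about 95% and at least 55% of replicates individually reaching it, limit read from the data; inconclusive = only one of the two criteria is met; inactive = neither criterion is met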
T cruzi growth-3 – blocks T. cruzi growth in NIH3T3 host cells; shares compounds with T cruzi growth-1; T. cruzi beta-gal in NIH3T3, GalScreen luminescence, 90 h; inhibition, % at 2.09 µM; 5,600 tested, 21% active; AID 651740;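 active = mean inhibition above about 95%, with at least 55% of replicates also reaching it, limit read from the data; inconclusive = meets just one of the two conditions; inactive = meets neither condition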
3T3 cytotox – NIH/3T3 (mouse) viability loss; shares compounds with T cruzi growth-1; NIH/3T3 viability, CellTiter-Glo ATP luminescence, 90 h; cytotoxicity (signal decrease), % at 8.35 µM; 5,600 tested, 14% active;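 active = mean signal decrease across replicates above about 35% based on untreated-well scatter, with enough replicates individually passing, limit read from the data; inconclusive = no rule stated though some were filed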
3T3 cytotox 2 – kills mouse NIH/3T3 fibroblasts | shares compounds with T cruzi growth-1 | NIH/3T3 viability, CellTiter-Glo ATP luminescence, 90 h | inhibition, % at 24.9 µM | 5,600 tested, 56% active | AID 651744;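 active = mean loss of cell viability signal at or above a set limit, and enough replicates individually reaching it; inconclusive = meets only the mean limit or only the replicate share; inactive = meets neither condition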
Each line names hits and unclear results; the compound was inactive in the other large screens (follow-up assays come after a bar, where shown).

CCCC(=O)N1CC2(CCN(C)CC2)c2c(n(C)c3cc(OC)ccc23)[C@@H]1CO	none (no result: T cruzi growth-1)
C[C@H]1CN([C@@H](C)CO)S(=O)(=O)c2ccc(C#Cc3ccccc3)cc2O[C@H]1CN(C)C(=O)c1ccccn1	none
C[C@@H]1CN([C@H](C)CO)C(=O)c2cc(NC(=O)NC3CCCCC3)ccc2O[C@@H](C)CCCCO[C@H]1CN(C)C(=O)Nc1ccc2c(c1)OCO2	none
CO[C@H]1CN(C)C(=O)c2ccc(NC(C)=O)cc2OC[C@@H](C)N(C(=O)c2ccccc2)C[C@@H]1C	none
COc1ccc(S(=O)(=O)Nc2ccc3c(c2)CC(=O)N([C@@H](C)CO)C[C@@H](C)[C@@H](CN(C)Cc2ccc4c(c2)OCO4)O3)cc1	none
COc1ccc2c3c(n(C)c2c1)[C@H](CO)N(CC1CCCC1)CC31CCN(C(=O)Nc2ccccc2)CC1	none (no result: T cruzi growth-1)
C[C@@H]1CCCCO[C@H](CN(C)S(=O)(=O)c2ccccc2)[C@@H](C)CN([C@H](C)CO)C(=O)c2cc(NC(=O)C3CCCCC3)ccc2O1	none
COc1ccc(S(=O)(=O)N(C)C[C@H]2Oc3cc(C#CC4CCCC4)ccc3S(=O)(=O)N([C@@H](C)CO)C[C@H]2C)cc1	none
C/C=C/c1ccc2c(c1)O[C@@H](CN(C)C(=O)Cc1ccncc1)[C@@H](C)CN([C@H](C)CO)S2(=O)=O	none
Cc1noc(C)c1S(=O)(=O)N(C)C[C@@H]1OCCCC[C@@H](C)Oc2ccc(NC(=O)NC(C)C)cc2C(=O)N([C@H](C)CO)C[C@@H]1C	none
CN(C)C(=O)c1cccc(-c2ccc([C@H]3[C@@H](CO)N4CCCCN(C(=O)C5CCC5)C[C@H]34)cc2)c1	T cruzi growth-1 inconclusive | T cruzi growth-2 107 | T cruzi growth-3 inactive | 3T3 cytotox inactive | 3T3 cytotox 2 inactive
COc1ccc2c3c(n(C)c2c1)[C@@H](CO)N(CC1CC1)CC31CCN(Cc2ccc(F)cc2)CC1	none (no result: T cruzi growth-1)
O=S(=O)(c1ccccc1)N1CC[C@H]2[C@H](CO)Nc3ccc(-c4ccccc4F)cc3[C@H]21	T cruzi growth-1 102 | T cruzi growth-2 101 | T cruzi growth-3 inactive | 3T3 cytotox 59 | 3T3 cytotox 2 67
N#C[C@@H]1[C@H](c2ccc(C#Cc3ccc(F)cc3)cc2)[C@@H](CO)N1C(=O)Nc1ccc(F)cc1	none
CC(C)NC[C@@H]1[C@@H](c2ccc(C3=CCCCC3)cc2)[C@H](CO)N1C(=O)NC(C)C	T cruzi growth-1 inconclusive | T cruzi growth-2 101.5 | T cruzi growth-3 inactive | 3T3 cytotox inactive | 3T3 cytotox 2 105.3
C[C@@H]1CN([C@@H](C)CO)C(=O)Cc2cc(NC(=O)CCCN(C)C)ccc2O[C@H]1CN(C)Cc1ccc(C(=O)Nc2ccccc2N)cc1	none (no result: T cruzi growth-1)
COc1ccc(S(=O)(=O)Nc2ccc3c(c2)CC(=O)N([C@@H](C)CO)C[C@H](C)[C@H](CN(C)Cc2ccccc2)O3)cc1	T cruzi growth-1 99 | T cruzi growth-2 99 | T cruzi growth-3 inactive | 3T3 cytotox inactive | 3T3 cytotox 2 inactive
Cc1ccc(S(=O)(=O)N[C@H]2CC[C@@H](CCn3cc(C4CCCC4)nn3)O[C@H]2CO)cc1	none (no result: T cruzi growth-1)
N#C[C@H]1[C@@H](c2ccc(C#Cc3ccccc3F)cc2)[C@@H](CO)N1C(=O)C1CCC1	Pf Dd2 growth inconclusive
O=C(N[C@H]1CC[C@@H](CCNS(=O)(=O)c2ccc(F)cc2)O[C@@H]1CO)c1cccnc1	none
Cc1ccc(S(=O)(=O)Nc2ccc3c(c2)C(=O)N([C@@H](C)CO)C[C@@H](C)[C@H](CN(C)S(=O)(=O)c2ccc(F)cc2)OCCCC[C@@H](C)O3)cc1	T cruzi growth-1 103 | T cruzi growth-2 106 | T cruzi growth-3 inactive | 3T3 cytotox inactive | 3T3 cytotox 2 inactive
CN(C)C(=O)c1cccc(-c2ccc([C@H]3[C@H](CO)N4CCCCN(C(=O)C5CCCC5)C[C@@H]34)cc2)c1	T cruzi growth-1 inconclusive | T cruzi growth-2 99.1 | T cruzi growth-3 inactive | 3T3 cytotox inactive | 3T3 cytotox 2 inactive
CCCN(C)C[C@@H]1OCCCC[C@H](C)Oc2ccc(NC(=O)c3ccccc3)cc2C(=O)N([C@@H](C)CO)C[C@@H]1C	none
Cc1cccc(S(=O)(=O)N2CC[C@@H]3[C@H](CO)Nc4ccc(-c5ccccc5F)cc4[C@@H]32)c1	none
O=S(=O)(c1cccs1)N1CCCCN2[C@H](C1)[C@H](c1ccc(-c3ccccc3)cc1)[C@@H]2CO	T cruzi growth-1 101 | T cruzi growth-2 108 | T cruzi growth-3 inactive | 3T3 cytotox inactive | 3T3 cytotox 2 inconclusive
O=C(Nc1ccccc1F)N[C@H]1CC[C@H](CCNS(=O)(=O)c2ccc(Cl)cc2)O[C@@H]1CO	none (no result: C diff HTS)
C[C@@H](NC(=O)C[C@@H]1CC[C@H]2[C@@H](COC[C@H](O)CN2C(=O)Nc2cc(Cl)cc(Cl)c2)O1)c1ccccc1	T cruzi growth-1 100 (no result: C diff HTS) | T cruzi growth-2 104 | T cruzi growth-3 inactive | 3T3 cytotox inactive | 3T3 cytotox 2 52
COc1ccc(NC(=O)N2CCCCN3[C@H](C2)[C@H](c2ccc(C4=CCCCC4)cc2)[C@@H]3CO)cc1	T cruzi growth-1 110 | T cruzi growth-2 114 | T cruzi growth-3 inactive | 3T3 cytotox inactive | 3T3 cytotox 2 94
CCCNC(=O)N(C)C[C@@H]1Oc2cc(C3=CCCCC3)ccc2S(=O)(=O)N([C@@H](C)CO)C[C@@H]1C	none
COc1ccccc1-c1ccc([C@H]2[C@@H](C#N)N(C(=O)C3CC3)[C@H]2CO)cc1	T cruzi growth-1 99 | T cruzi growth-2 inactive | T cruzi growth-3 inactive | 3T3 cytotox inactive | 3T3 cytotox 2 inactive
COc1ccc(-c2ccc3c(c2)[C@@H]2[C@@H](CCN2C(=O)c2ccncc2)[C@@H](CO)N3C)cc1	T cruzi growth-1 98 | T cruzi growth-2 101 | T cruzi growth-3 inactive | 3T3 cytotox inactive | 3T3 cytotox 2 inactive
C[C@@H]1CN([C@@H](C)CO)C(=O)c2cc(NS(=O)(=O)c3ccc(Cl)cc3)ccc2O[C@@H](C)CCCCO[C@H]1CN(C)C(=O)C1CCCCC1	none
C[C@@H]1CN([C@@H](C)CO)C(=O)c2cc(NC(=O)NC3CCCCC3)ccc2O[C@@H]1CN(C)Cc1ccc(Oc2ccccc2)cc1	none
C[C@@H]1CCCCO[C@@H](CN(C)S(=O)(=O)c2ccc(F)cc2)[C@H](C)CN([C@H](C)CO)C(=O)c2cc(NC(=O)C3CCCCC3)ccc2O1	T cruzi growth-1 101 | T cruzi growth-2 107 | T cruzi growth-3 inactive | 3T3 cytotox inactive | 3T3 cytotox 2 inactive
CN1C(=O)c2cc(NC(=O)Cc3cccs3)ccc2OC[C@H]2O[C@@H](CC(=O)NCc3ccc(-c4ccccc4)cc3)CC[C@H]21	none
COc1cccc(C#Cc2cnc3c(c2)C(=O)N([C@@H](C)CO)C[C@@H](C)[C@H](CN(C)C(=O)C2CCOCC2)O3)c1	none (no result: T cruzi growth-1)
